# Measurements: PubChem BioAssay AID1001 (Sanford-Burnham Center for Chemical Genomics, 2008)
# About 50 (0.03%) of roughly 200,000 compounds were called active. The rule behind the calls is not given here. This excerpt belongs to a sample that is enriched for actives. Results with a measured potency or affinity are listed apart.
# Target: Alkaline phosphatase, tissue-nonspecific isozyme (Homo sapiens) (UniProt P05186)
# Assay: stimulation of alkaline phosphatase TNAP activity – biochemical, luminescent, no phosphate acceptor, uHTS, primary screen (AID 1001)
# Conditions: purified TNAP, luminescent activation assay, at 20 µM, stronger effect = higher value
# Chain of Alkaline phosphatase, tissue-nonspecific isozyme (Homo sapiens) (P05186 whole entry, looked up): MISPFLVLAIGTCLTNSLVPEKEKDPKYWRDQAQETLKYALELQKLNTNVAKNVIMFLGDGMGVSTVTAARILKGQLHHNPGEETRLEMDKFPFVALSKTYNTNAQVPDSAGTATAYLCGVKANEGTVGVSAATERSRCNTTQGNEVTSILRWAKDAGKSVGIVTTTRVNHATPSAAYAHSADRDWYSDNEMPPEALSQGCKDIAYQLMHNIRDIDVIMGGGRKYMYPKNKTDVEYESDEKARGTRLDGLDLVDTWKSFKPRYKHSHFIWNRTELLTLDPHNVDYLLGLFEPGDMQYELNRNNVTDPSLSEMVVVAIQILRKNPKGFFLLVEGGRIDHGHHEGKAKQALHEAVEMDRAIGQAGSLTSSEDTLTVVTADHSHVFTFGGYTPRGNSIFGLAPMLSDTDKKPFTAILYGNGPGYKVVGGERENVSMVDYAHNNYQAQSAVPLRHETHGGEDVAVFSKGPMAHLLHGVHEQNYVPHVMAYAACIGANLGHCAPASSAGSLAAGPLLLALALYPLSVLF
row,Structure (SMILES),activation fold
1,COc1ccc(C(CNC(=O)CN2C(=O)NC3(CC(C)CC(C)(C)C3)C2=O)N2CCOCC2)cc1 (stereo unspecified),1.2 (inactive)
2,CC(C)(C)c1ccc(C(=O)NNC(=O)c2ccc(Cl)cc2)cc1,1.9 (inactive)
3,Fc1ccc(C2CC(c3ccc(F)cc3)n3ncnc3N2)cc1 (stereo unspecified),1.1 (inactive)
4,Cc1ccc(Nc2nc(N)nc(CN3CCN(C(=O)c4ccco4)CC3)n2)cc1Cl,1 (inactive)
5,CSC1=C(C#N)C2(CCCC2)C(C#N)=C(N)N1,1.1 (inactive)
6,Cc1c2cc(O)c(=O)cc-2oc2cc(O)c(O)cc12,0.4 (inactive)
7,O=C(Nc1cccc2ccccc12)c1ccc([N+](=O)[O-])s1,1 (inactive)
8,CCn1c(CNc2ccc(C(=O)O)cc2)nc2ccccc21,1.1 (inactive)
9,COc1ccc(N/C=C\C(=O)c2ccc(Br)cc2)cc1OC,1.1 (inactive)
10,COc1ccc(NC(=O)CC2C(=O)N(Cc3cccs3)C(=S)N2C(C)C)cc1 (stereo unspecified),1.1 (inactive)
11,Cn1cc(Cl)c(C(=O)NC2CCCC2)n1,1.1 (inactive)
12,COc1ccc(S(=O)(=O)Nc2ccccc2C)cc1,1 (inactive)
13,CN(C)CCNC(=O)c1ccc(-c2nn(C)c(=O)c3ccccc23)cc1,1.1 (inactive)
14,CN(C)CCNc1ccc(-c2nn(C)c(=O)c3ccccc23)cc1[N+](=O)[O-],1 (inactive)
15,CCOC(=O)N1CCC(NC(=O)CSc2cc(=O)n(CC)c3ccccc23)CC1,1.2 (inactive)
16,COc1ccc2nc(C)cc(SCC(=O)NNC(=O)COc3cccc4ccccc34)c2c1,2.1 (inactive)
17,CCN(CC)c1ccc(C=Nc2ccc(C)cc2)c(O)c1,0.9 (inactive)
18,CCOc1ccc(N(C(=O)c2cnsn2)C(C(=O)NC2CCCCC2)c2ccncc2)cc1 (stereo unspecified),1.2 (inactive)
19,Cc1cc(N2CCCCC2)nc(N)n1,1.1 (inactive)
20,CCCCN1CNC(=S)N(Cc2ccccc2)C1,0.9 (inactive)
21,Cn1nc(CC(=O)NC2CCCCC2)c2ccccc2c1=O,1.1 (inactive)
22,COC(=O)c1ccc2nc(Nc3nc4ccc(F)cc4s3)sc2c1,1.2 (inactive)

row,Structure (SMILES),activation fold
1,Cc1cccc(C)c1NC(=O)C1(N(Cc2ccco2)C(=O)c2ccccn2)CCCC1,1 (inactive)
2,c1ccc2c(c1)Nc1nccnc1S2,1 (inactive)
3,O=S1(=O)NC2CCCCCN2c2ccc(F)cc21 (stereo unspecified),1.1 (inactive)
4,Cc1nn(CC(=O)NC2C(=O)N3C(C(=O)O)=C(CSc4nnnn4C)CSC23)cc1Br (stereo unspecified),1.2 (inactive)
5,COc1ccccc1CNC(=O)Cc1ccc(Br)cc1,1.2 (inactive)
6,OC(Cn1ccnc1)c1ccc(Cl)cc1Cl (stereo unspecified),1 (inactive)
7,CCC(C)NC(=O)CSC1=Nc2ccccc2C2=NC(c3ccccc3)C(=O)N12 (stereo unspecified),1 (inactive)
8,CC(C)CNC(=O)C(=O)NNC(=O)c1ccco1,1.1 (inactive)
9,OCCNc1ncnc2c1c(-c1ccccc1)c(-c1ccccc1)n2Cc1ccco1,1.1 (inactive)
10,Cc1ccc(NC(=O)c2cccc(S(C)(=O)=O)c2)cc1,1.1 (inactive)
11,C=CCN1C(=O)C(C)(C)Nc2ccccc21,1.1 (inactive)
12,CCOC(=O)CSc1nc2c(sc3ccc([N+](=O)[O-])cc32)c(=O)n1Cc1ccco1,1.1 (inactive)
13,Cc1cc(N2CCCCC2)nc(NCc2ccccc2)n1,1 (inactive)
14,CN1CCN(C(c2ccccn2)c2cc(Cl)c3cccnc3c2O)CC1 (stereo unspecified),2.5 (inactive)
15,CCCC(Oc1ccc(Br)cc1)c1nc2c3cc(OC)c(OC)cc3nc(=S)n2[nH]1 (stereo unspecified),1.2 (inactive)
16,CCCCCC(=O)NNC(=O)c1ccc(F)cc1,1 (inactive)
17,CC1CCCN(c2nc3ccccc3nc2C(C#N)C(=O)OC2CCCCC2)C1 (stereo unspecified),1 (inactive)
18,CC(C)N1CC(O)=C(c2nc3ccccc3[nH]2)C1=N,1.4 (inactive)
19,Cc1ccc(S(=O)(=O)NNC(=O)C(=O)NNc2ccccn2)cc1,2.9 (inactive)
20,CC(C)C(=O)NNC(=O)c1ccccn1,1.2 (inactive)
21,CC(C)N1CCC2(CC1)C(C#N)=C(N)NC(S)=C2C#N,5.8 (active)
22,Cc1c(-n2cccc2C=O)cccc1[N+](=O)[O-],1.6 (inactive)

row,Structure (SMILES),activation fold
1,CCOc1ccccc1NC(=O)NC1CC2CCCC(C1)N2Cc1nnnn1CCc1ccccc1 (stereo unspecified),1.4 (inactive)
2,COc1cc(OC)cc(-c2nnc(Nc3nc4c(F)cccc4s3)o2)c1,1.2 (inactive)
3,Cc1ccc(O)c(-c2cc(-c3ccccc3[N+](=O)[O-])[nH]n2)c1,2.3 (inactive)
4,O=C(CN1C(=O)S/C(=C\c2ccccc2)C1=O)NNC(=O)c1ccccc1O,2.2 (inactive)
5,O=C(NNc1ccccn1)C(=O)NNS(=O)(=O)c1ccc(F)cc1,2.7 (inactive)
6,Cn1cc(Cl)c(C(=O)NC2CCCCCC2)n1,1.2 (inactive)
7,COC(=O)c1ccc(/C=C2\N=C(SC)SC2=O)cc1,1.1 (inactive)
8,Cn1nc(CC(=O)NC2CCCCCC2)c2ccccc2c1=O,1.1 (inactive)
9,CC(C)=CCSc1nnc([C@@H](NC(=O)OC(C)(C)C)C(C)C)o1,1.1 (inactive)
10,CC(=O)OCCCN1C(=O)c2ccc(Br)cc2C1=O,1 (inactive)
11,Cc1nc(Nc2nc(CSc3nc4ccccc4[nH]3)cc(=O)[nH]2)nc2ccccc12,2.5 (inactive)
12,CC(=O)NC(=S)Nc1ccc(NC(=O)COc2ccc(C(C)C)cc2)cc1,1 (inactive)
13,C/C(=N\Nc1ccc(C(=O)O)cc1)c1nc2ccccc2n1C,0.9 (inactive)
14,Cc1cc([N+](=O)[O-])nn1CC(=O)Nc1cc(F)ccc1F,1 (inactive)
15,O=C(OCc1cc2ccccc2[nH]c1=O)C1CCCO1 (stereo unspecified),1.1 (inactive)
16,Cc1cccc(-c2nsc(SCC(=O)N3CCCC3)n2)c1,1.1 (inactive)
17,O=C1N(CCCCN2C(=O)C3(OCCO3)c3ccccc32)c2ccccc2C12OCCO2,1.2 (inactive)
18,O=C(OCC1O[C@@H](OC(=O)c2cc(O)c(O)c(O)c2)[C@@H](OC(=O)c2cc(O)c(O)c(O)c2)[C@@H](OC(=O)c2cc(O)c(O)c(O)c2)[C@@H]1OC(=O)c1cc(O)c(O)c(O)c1)c1cc(O)c(O)c(O)c1 (stereo partly specified),3 (active)
19,Clc1ccc(-c2nc3ccccn3c2CN2CCCCC2)cc1,1.1 (inactive)
20,CC(=O)NNc1ncnc2c1cnn2-c1ccc(C)c(Cl)c1,2.2 (inactive)
21,O=C(CCC(=O)Nc1ccc(Cl)cc1Cl)NNC(=O)Nc1ccccc1,1.3 (inactive)
22,CC(C)CC(CC(C)C)=NNC(=O)c1ccc2c(c1)OCO2,1.1 (inactive)
